Records with an inconclusive call do not appear. Activity calls are given as the source filed them. How the source made its calls, unless noted: active means hit-call score of the fitted dose curve at least 0.9, where 1 is the maximum; inconclusive means response in the unintended direction; inactive means score below 0.9.
Tests used:
[1] = biological target: human Peroxisome Proliferator-activated Receptor alpha (PPARa), PPARA (gene 5465) (UniProt Q07869); assay: ATG_PPARa_TRANS: Attagene TRANS-FACTORIAL HepG2 Assay for human Peroxisome Proliferator-activated Receptor alpha (PPARa) (AID 2283001)
human Peroxisome Proliferator-activated Receptor alpha (PPARa), PPARA (gene 5465), sequence (Q07869 whole entry, looked up, the tested form may be a part): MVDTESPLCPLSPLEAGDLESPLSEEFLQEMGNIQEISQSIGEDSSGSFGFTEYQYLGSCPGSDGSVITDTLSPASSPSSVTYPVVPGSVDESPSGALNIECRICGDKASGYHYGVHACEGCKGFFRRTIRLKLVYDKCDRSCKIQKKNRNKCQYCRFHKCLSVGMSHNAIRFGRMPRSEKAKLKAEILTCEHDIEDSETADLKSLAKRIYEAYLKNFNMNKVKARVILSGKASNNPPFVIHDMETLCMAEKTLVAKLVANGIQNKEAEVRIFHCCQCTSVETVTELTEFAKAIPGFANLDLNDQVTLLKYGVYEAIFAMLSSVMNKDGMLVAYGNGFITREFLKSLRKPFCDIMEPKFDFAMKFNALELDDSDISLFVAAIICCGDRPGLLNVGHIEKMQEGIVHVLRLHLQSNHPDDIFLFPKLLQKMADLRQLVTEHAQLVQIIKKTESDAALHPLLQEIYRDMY
Outline: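 Measures transcriptional activity of an exogenous chimeric PPARa-Gal4 protein in transiently transfected HepG2 cells after 24 h dosing. Reporter mRNA quantified via RT-PCR and capillary electrophoresis; DMSO served as negative control.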

[2] = biological target: human Peroxisome Proliferator-activated Receptor delta (PPARd), PPARD (gene 5467) (UniProt Q03181); assay: ATG_PPARd_TRANS: Attagene TRANS-FACTORIAL HepG2 Assay for human Peroxisome Proliferator-activated Receptor delta (PPARd) (AID 2283002)
human Peroxisome Proliferator-activated Receptor delta (PPARd), PPARD (gene 5467), sequence (Q03181 whole entry, looked up, the tested form may be a part): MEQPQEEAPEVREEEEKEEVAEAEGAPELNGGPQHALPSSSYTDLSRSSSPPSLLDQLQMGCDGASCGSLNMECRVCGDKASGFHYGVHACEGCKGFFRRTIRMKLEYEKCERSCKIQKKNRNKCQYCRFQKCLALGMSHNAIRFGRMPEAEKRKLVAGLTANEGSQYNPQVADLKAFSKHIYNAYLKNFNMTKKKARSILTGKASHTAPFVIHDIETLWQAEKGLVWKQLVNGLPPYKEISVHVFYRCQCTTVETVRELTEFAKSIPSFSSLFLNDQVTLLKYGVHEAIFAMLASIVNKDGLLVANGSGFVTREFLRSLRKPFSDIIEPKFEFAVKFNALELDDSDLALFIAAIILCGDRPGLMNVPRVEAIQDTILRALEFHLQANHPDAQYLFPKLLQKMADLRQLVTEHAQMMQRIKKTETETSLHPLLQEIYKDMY
Outline: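 HepG2 cells transiently transfected with GAL4-UAS multiplexed reporter units driven by exogenous chimeric NR-GAL4 proteins; 24 h compound exposure. Reporter mRNA measured by RT-PCR, 6-FAM primer extension, HpaI digestion and capillary electrophoresis; gain of signal fitted relative to DMSO.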

[3] = biological target: Peroxisome proliferator-activated receptor gamma (Homo sapiens) (UniProt P37231); assay: ATG_PPARg_TRANS: Attagene TRANS-FACTORIAL HepG2 Assay for human Peroxisome Proliferator-activated Receptor-gamma (PPARg) (AID 2283007)
Peroxisome proliferator-activated receptor gamma (Homo sapiens), sequence (P37231 whole entry, looked up, the tested form may be a part): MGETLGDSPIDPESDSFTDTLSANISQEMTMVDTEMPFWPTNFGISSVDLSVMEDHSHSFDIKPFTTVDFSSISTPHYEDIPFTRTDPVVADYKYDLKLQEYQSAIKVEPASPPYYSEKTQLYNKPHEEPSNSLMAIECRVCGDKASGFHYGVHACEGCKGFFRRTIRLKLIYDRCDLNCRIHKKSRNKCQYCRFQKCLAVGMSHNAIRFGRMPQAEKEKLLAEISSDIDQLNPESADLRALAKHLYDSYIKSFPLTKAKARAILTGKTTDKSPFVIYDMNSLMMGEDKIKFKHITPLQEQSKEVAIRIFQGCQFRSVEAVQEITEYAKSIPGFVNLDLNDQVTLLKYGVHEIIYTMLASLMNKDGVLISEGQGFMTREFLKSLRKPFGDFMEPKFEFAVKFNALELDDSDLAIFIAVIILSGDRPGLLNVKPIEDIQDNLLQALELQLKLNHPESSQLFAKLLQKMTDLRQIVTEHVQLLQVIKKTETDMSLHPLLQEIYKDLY
Outline: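 HepG2 cells transiently transfected with multiplexed GAL4-UAS reporter units and exogenous chimeric NR-Gal4 proteins; reporter mRNA quantified after 24 h compound exposure by RT-PCR, fluorescent labelling, HpaI digestion and capillary electrophoresis; gain-of-signal fitted versus DMSO baseline.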

[4] = biological target: Nuclear receptor subfamily 1 group I member 2 (Homo sapiens) (UniProt O75469); assay: ATG_PXR_TRANS: Attagene TRANS-FACTORIAL HepG2 Assay for human Pregnane X Receptor (PXR) (AID 2283008)
Nuclear receptor subfamily 1 group I member 2 (Homo sapiens), sequence (O75469 whole entry, looked up, the tested form may be a part): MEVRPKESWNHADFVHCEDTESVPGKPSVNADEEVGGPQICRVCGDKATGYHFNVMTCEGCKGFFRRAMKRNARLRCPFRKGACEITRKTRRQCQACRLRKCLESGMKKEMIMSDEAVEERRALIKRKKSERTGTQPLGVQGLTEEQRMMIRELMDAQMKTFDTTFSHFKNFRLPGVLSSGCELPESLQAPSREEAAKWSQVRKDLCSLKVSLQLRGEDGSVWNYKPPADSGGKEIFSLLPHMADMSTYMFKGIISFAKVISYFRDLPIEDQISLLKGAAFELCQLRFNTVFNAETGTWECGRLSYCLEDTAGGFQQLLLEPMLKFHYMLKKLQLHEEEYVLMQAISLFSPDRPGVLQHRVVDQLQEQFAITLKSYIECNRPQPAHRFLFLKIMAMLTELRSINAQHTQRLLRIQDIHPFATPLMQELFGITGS
Outline: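 HepG2 cells transiently transfected with multiple reporter units, here a PXR-GAL4 chimera driving a GAL4-UAS reporter; 24 h compound exposure. Reporter mRNA measured by RT-PCR, FAM labelling and capillary electrophoresis; gain of signal fitted against DMSO baseline.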

[5] = biological target: human RAR-related Orphan Receptor beta (RORb), RORB (gene 6096) (UniProt Q92753); assay: ATG_RORb_TRANS: Attagene TRANS-FACTORIAL HepG2 Assay for human RAR-related Orphan Receptor beta (RORb) (AID 2283010)
human RAR-related Orphan Receptor beta (RORb), RORB (gene 6096), sequence (Q92753 whole entry, looked up, the tested form may be a part): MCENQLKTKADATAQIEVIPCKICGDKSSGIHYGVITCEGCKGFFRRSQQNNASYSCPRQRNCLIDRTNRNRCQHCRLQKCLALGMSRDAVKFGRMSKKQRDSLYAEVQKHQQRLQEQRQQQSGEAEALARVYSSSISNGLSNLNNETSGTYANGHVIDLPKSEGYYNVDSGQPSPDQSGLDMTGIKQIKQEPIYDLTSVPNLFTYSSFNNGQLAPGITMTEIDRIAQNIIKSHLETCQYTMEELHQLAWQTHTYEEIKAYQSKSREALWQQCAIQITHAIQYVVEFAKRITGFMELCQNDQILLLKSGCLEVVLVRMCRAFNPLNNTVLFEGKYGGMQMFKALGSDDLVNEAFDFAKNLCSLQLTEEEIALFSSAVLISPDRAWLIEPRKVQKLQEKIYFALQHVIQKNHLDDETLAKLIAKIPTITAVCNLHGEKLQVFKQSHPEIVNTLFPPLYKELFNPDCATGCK
Outline: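 HepG2 cells were transiently transfected with multiplexed GAL4-UAS reporter units expressing chimeric nuclear receptor–GAL4 proteins, then dosed for 24 h. Reporter mRNA was quantified by RT-PCR with fluorescent labelling and capillary electrophoresis; gain of signal was fitted relative to DMSO.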

[6] = biological target: human RAR-related Orphan Receptor gamma (RORg), RORC (gene 6097) (UniProt P51449); assay: ATG_RORg_TRANS: Attagene TRANS-FACTORIAL HepG2 Assay for human RAR-related Orphan Receptor gamma (RORg) (AID 2283011)
human RAR-related Orphan Receptor gamma (RORg), RORC (gene 6097), sequence (P51449 whole entry, looked up, the tested form may be a part): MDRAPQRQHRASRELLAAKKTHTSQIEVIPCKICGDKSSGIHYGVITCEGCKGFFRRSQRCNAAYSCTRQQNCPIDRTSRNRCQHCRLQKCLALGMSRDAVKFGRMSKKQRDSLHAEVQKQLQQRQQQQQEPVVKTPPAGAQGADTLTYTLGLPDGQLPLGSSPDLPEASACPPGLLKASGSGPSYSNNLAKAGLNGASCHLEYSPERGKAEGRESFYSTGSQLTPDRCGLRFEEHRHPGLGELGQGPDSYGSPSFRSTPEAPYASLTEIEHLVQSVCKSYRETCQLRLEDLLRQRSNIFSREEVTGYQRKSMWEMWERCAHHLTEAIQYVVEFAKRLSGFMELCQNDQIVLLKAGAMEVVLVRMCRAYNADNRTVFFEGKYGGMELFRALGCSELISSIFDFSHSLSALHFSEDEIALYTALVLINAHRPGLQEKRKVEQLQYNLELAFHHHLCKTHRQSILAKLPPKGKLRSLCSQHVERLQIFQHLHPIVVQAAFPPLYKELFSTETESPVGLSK
Outline: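 Readout: reporter transcript induction (RT-PCR, fluorescent primer extension, capillary electrophoresis) after 24 h compound exposure of transiently transfected HepG2 cells carrying a RORg-Gal4 chimera and GAL4-UAS reporters; DMSO served as baseline, with increasing signal fitted.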

[7] = biological target: Retinoic acid receptor RXR-alpha (Homo sapiens) (UniProt P19793); assay: ATG_RXRa_TRANS: Attagene TRANS-FACTORIAL HepG2 Assay for human Retinoid X Receptor alpha (RXRa) (AID 2283012)
Retinoic acid receptor RXR-alpha (Homo sapiens), sequence (P19793 whole entry, looked up, the tested form may be a part): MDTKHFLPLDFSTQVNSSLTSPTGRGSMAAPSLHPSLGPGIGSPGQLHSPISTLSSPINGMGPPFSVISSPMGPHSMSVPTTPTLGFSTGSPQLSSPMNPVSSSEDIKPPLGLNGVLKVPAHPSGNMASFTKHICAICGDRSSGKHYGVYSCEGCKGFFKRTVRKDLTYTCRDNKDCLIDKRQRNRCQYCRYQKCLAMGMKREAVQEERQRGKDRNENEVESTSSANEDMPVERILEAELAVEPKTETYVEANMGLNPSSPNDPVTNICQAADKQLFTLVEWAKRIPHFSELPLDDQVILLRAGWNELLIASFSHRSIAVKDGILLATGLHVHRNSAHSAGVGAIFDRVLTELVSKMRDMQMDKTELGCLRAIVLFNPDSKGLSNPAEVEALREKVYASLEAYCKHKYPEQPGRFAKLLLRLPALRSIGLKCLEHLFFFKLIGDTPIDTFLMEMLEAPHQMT
Outline: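 HepG2 cells transiently transfected with multiplexed GAL4-UAS reporter units and chimeric NR-GAL4 fusions, dosed 24 h. Reporter mRNA measured by RT-PCR, FAM labelling, HpaI digestion and capillary electrophoresis; gain-of-signal fitted relative to DMSO baseline.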

[8] = biological target: human Retinoid X Receptor beta (RXRb), RXRB (gene 6257) (UniProt P28702); assay: ATG_RXRb_TRANS: Attagene TRANS-FACTORIAL HepG2 Assay for human Retinoid X Receptor beta (RXRb) (AID 2283013)
human Retinoid X Receptor beta (RXRb), RXRB (gene 6257), sequence (P28702 whole entry, looked up, the tested form may be a part): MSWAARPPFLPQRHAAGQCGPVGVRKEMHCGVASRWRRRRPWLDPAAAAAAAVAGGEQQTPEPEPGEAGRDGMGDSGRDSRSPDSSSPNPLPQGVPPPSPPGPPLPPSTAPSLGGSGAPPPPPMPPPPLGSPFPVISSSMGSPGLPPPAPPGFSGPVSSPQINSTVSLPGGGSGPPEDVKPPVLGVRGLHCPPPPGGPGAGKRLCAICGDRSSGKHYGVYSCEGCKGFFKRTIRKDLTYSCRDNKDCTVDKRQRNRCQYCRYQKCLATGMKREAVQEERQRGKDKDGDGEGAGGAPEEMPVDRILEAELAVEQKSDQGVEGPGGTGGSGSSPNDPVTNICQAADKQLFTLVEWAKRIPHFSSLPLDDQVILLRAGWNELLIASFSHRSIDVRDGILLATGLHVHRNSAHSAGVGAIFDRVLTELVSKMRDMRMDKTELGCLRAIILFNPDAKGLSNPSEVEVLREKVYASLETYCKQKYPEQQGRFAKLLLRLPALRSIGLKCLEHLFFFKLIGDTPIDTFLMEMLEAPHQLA
Outline: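 HepG2 cells transiently transfected with multiplexed reporter units driven by GAL4-UAS and exogenous chimeric NR-Gal4 proteins; treated 24 h. Reporter mRNA measured by RT-PCR, 6-FAM labelling and capillary electrophoresis; gain-of-signal fitted versus DMSO baseline.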

[9] = biological target: human Thyroid Receptor alpha (THRa1), THRA (gene 7067) (UniProt P10827); assay: ATG_THRa1_TRANS: Attagene TRANS-FACTORIAL HepG2 Assay for human Thyroid Receptor alpha (THRa1) (AID 2283014)
human Thyroid Receptor alpha (THRa1), THRA (gene 7067), sequence (P10827 whole entry, looked up, the tested form may be a part): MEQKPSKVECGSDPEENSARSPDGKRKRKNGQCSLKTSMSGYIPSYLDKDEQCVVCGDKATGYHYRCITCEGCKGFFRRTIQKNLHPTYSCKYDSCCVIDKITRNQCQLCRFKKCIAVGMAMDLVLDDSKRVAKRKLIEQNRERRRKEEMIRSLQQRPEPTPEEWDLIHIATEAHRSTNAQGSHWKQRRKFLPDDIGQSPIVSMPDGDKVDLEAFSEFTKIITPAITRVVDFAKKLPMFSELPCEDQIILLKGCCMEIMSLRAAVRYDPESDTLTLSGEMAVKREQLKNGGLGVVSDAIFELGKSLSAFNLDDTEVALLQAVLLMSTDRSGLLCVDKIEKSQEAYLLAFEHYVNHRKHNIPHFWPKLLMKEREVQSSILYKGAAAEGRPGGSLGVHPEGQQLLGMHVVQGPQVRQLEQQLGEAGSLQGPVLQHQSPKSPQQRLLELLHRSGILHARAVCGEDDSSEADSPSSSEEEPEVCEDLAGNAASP
Outline: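 HepG2 cells transiently transfected with multiplexed GAL4-UAS reporter units for exogenous chimeric THRa1-Gal4; reporter mRNA measured 24 h after dosing by RT-PCR, 6-FAM labelling, HpaI digestion and capillary electrophoresis. Gain-of-signal fitted versus DMSO baseline.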

[10] = biological target: Retinoic acid receptor alpha (Homo sapiens) (UniProt P10276); assay: ATG_RARa_TRANS: Attagene TRANS-FACTORIAL HepG2 Assay for human Retinoic Acid Receptor alpha (RARa) (AID 2283005)
Outline: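 HepG2 transiently transfected with multiplex GAL4-UAS reporter units including a human RARa–GAL4 chimera; 24 h compound exposure. Reporter mRNA quantified by RT-PCR, 6-FAM labeling and capillary electrophoresis; gain of signal versus DMSO.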

[11] = read-out: Intercellular Adhesion Molecule 1 (ICAM1), ICAM1 (gene 3383); assay: BSK_3C_ICAM1: BioMAP Diversity Plus: 3C Assay for Intercellular Adhesion Molecule 1 (ICAM1) Biomarker Activity (AID 2283003; active means hit-call score of the fitted dose curve at least 0.9, where 1 is the maximum; inactive means score below 0.9); details: primary human endothelial cells (HUVEC); actives raise or lower the signal
Outline: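 Primary human umbilical vein endothelial cells in the BioMAP 3C system were exposed to chemicals for 24 h, then ICAM-1 was quantified by ELISA. Activity was fitted bidirectionally against the DMSO negative control baseline.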

[12] = BSK_3C_Proliferation: Cell Proliferation Assessment in the BioMAP Diversity Plus: 3C Assay (AID 2283006; active means hit-call score of the fitted dose curve at least 0.9, where 1 is the maximum; inactive means score below 0.9;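 on AC50: potency may reflect either rise or fall in cell number versus DMSO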); details: primary human endothelial cells (HUVEC)
Outline: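 Human umbilical vein endothelial cells were grown sub-confluent and exposed to chemical for 48 h, then fixed with 10% TCA and stained with 0.1% sulforhodamine B; absorbance at 560 nm gave relative cell number, fitted bidirectionally against DMSO baseline.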

[13] = read-out: Interleukin-1 alpha (IL1a), IL1A (gene 3552); assay: BSK_BE3C_IL1a: BioMAP Diversity Plus: BE3C Assay for Interleukin-1 alpha (IL1a) Biomarker Activity (AID 2283016; active means hit-call score of the fitted dose curve at least 0.9, where 1 is the maximum; inactive means score below 0.9); details: primary human bronchial epithelial cells; actives raise or lower the signal
Outline: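 Human primary bronchial epithelial cells (BE3C system) were dosed with compound and IL-1a measured by ELISA 24 h later. Activity was fitted bidirectionally against DMSO baseline; cytotoxicity was tracked in parallel cultures by SRB total-protein staining.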

[14] = read-out: Monocyte Chemoattractant Protein-1 (MCP1), CCL2 (gene 6347); assay: BSK_3C_MCP1: BioMAP Diversity Plus: 3C Assay for Monocyte Chemoattractant Protein-1 (MCP1) Biomarker Activity (AID 2283017; active means hit-call score of the fitted dose curve at least 0.9, where 1 is the maximum; inactive means score below 0.9); details: primary human endothelial cells (HUVEC); actives raise or lower the signal
Outline: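 Primary human umbilical vein endothelial cells (3C system) were exposed to test chemical for 24 h, after which MCP-1 was quantified by ELISA. Activity was fitted bidirectionally against DMSO as negative control and baseline.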

[15] = read-out: Monocyte Chemoattractant Protein-1 (MCP1), CCL2 (gene 6347); assay: BSK_4H_MCP1: BioMAP Diversity Plus: 4H Assay for Monocyte Chemoattractant Protein-1 (MCP1) Biomarker Activity (AID 2283018; active means hit-call score of the fitted dose curve at least 0.9, where 1 is the maximum; inactive means score below 0.9); details: primary human endothelial cells (HUVEC); actives raise or lower the signal
Outline: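 Human umbilical vein endothelial cells (4H system) dosed with chemical; MCP-1 measured by ELISA 24 h after dosing. Bidirectional curve fitting against DMSO negative control as baseline; parallel SRB total-protein staining tracks overt cytotoxicity.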

[16] = read-out: Human Leukocyte Antigen - DR isotype (HLADR), HLA-DRA (gene 3122); assay: BSK_3C_HLADR: BioMAP Diversity Plus: 3C Assay for Human Leukocyte Antigen - DR isotype (HLADR) Biomarker Activity (AID 2283019; active means hit-call score of the fitted dose curve at least 0.9, where 1 is the maximum; inactive means score below 0.9); details: primary human endothelial cells (HUVEC); actives raise or lower the signal
Outline: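 Primary human umbilical vein endothelial cells (3C system) were dosed with compound and cell-surface HLA-DR was quantified by ELISA at 24 h. Activity was fitted bidirectionally against DMSO as negative control and baseline.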

[17] = read-out: Interleukin-8 (IL8), CXCL8 (gene 3576); assay: BSK_3C_IL8: BioMAP Diversity Plus: 3C Assay for Interleukin-8 (IL8) Biomarker Activity (AID 2283020; active means hit-call score of the fitted dose curve at least 0.9, where 1 is the maximum; inactive means score below 0.9); details: primary human endothelial cells (HUVEC); actives raise or lower the signal
Outline: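 Primary human umbilical vein endothelial cells (3C system) were exposed to test chemical for 24 h, then IL-8 was quantified by ELISA. Responses were fitted bidirectionally against DMSO vehicle as baseline.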

[18] = read-out: Monokine induced gamma interferon (MIG), CXCL9 (gene 4283); assay: BSK_3C_MIG: BioMAP Diversity Plus: 3C Assay for Monokine induced gamma interferon (MIG) Biomarker Activity (AID 2283021; active means hit-call score of the fitted dose curve at least 0.9, where 1 is the maximum; inactive means score below 0.9;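 on AC50: MIG protein level measured by immunoassay in the treated endothelial cultures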); details: primary human endothelial cells (HUVEC); actives raise or lower the signal
Outline: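 Primary human umbilical vein endothelial cells in the 3C system were exposed to chemical for 24 h, after which MIG was quantified by ELISA. Activity was fitted bidirectionally against DMSO as negative control and baseline.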

[19] = read-out: E-selectin (Homo sapiens) (UniProt P16581); assay: BSK_3C_Eselectin: BioMAP Diversity Plus: 3C Assay for Eselectin Biomarker Activity (AID 2283015; active means hit-call score of the fitted dose curve at least 0.9, where 1 is the maximum; inactive means score below 0.9); details: primary human endothelial cells (HUVEC); actives raise or lower the signal
Outline: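 Primary human umbilical vein endothelial cells (3C system) were dosed with chemical and cell-surface E-selectin measured by ELISA 24 h later. Bidirectional curve fitting used DMSO as negative control and baseline.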

[20] = biological target: human Retinoic Acid Receptor beta (RARb), RARB (gene 5915) (UniProt P10826); assay: ATG_RARb_TRANS: Attagene TRANS-FACTORIAL HepG2 Assay for human Retinoic Acid Receptor beta (AID 2283004)
human Retinoic Acid Receptor beta (RARb), RARB (gene 5915), sequence (P10826 whole entry, looked up, the tested form may be a part): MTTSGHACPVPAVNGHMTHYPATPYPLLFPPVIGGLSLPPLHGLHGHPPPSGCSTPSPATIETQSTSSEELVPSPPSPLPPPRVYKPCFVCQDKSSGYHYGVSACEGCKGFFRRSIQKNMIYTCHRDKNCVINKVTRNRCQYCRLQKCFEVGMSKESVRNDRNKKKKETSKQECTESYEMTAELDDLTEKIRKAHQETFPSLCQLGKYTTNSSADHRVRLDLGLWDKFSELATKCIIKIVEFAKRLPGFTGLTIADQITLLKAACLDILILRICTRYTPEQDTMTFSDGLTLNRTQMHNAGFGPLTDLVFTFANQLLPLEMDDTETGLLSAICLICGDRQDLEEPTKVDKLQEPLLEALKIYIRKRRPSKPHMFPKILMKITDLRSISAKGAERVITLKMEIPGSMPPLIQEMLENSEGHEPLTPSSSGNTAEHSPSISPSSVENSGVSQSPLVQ
Outline: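 HepG2 cells transiently transfected with multiplexed GAL4-UAS reporter units expressing chimeric NR–Gal4 fusions; 24 h compound exposure. Reporter mRNA quantified by RT-PCR, 6-FAM labelling, HpaI digestion and capillary electrophoresis; gain-of-signal fitted against DMSO baseline.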

Measured: AC50

Cc1ccc(S)cc1
inactive: [1] | [2] | [4]
active: [3] 22.8 µM

CCCCCCOC(=O)CC
inactive: [1] | [2] | [3] | [4] | [5] | [6] | [7] | [8] | [9]

c1ccc2[nH]ccc2c1
inactive: [1] | [2] | [3] | [4] | [5] | [7] | [8] | [9]

CC1(C)C(=O)N(Br)C(=O)N1Cl
inactive: [1] | [2] | [10] | [3] | [9]

CC(C)(COC(=O)c1ccccc1)COC(=O)c1ccccc1
active: [12] 22.2 µM | [14] 34.4 µM | [15] 11.3 µM | [16] 27.8 µM
not listed: [5] | [6] | [7] | [10] | [19] | [20]
inactive: all other assays above

C=C(C)C(=O)O[C@H]1C[C@@H]2CC[C@@]1(C)C2(C)C
inactive: [1] | [2] | [3] | [5] | [7]
active: [11] 28.8 µM | [12] 8.38 µM | [4] 31.6 µM | [8] 100 µM | [19] 15.1 µM | [13] 20 µM | [14] 20 µM | [15] 5.54 µM | [16] 9.37 µM | [17] 20 µM | [18] 34.7 µM

CCCCNC(=O)NS(=O)(=O)c1ccc(C)cc1
inactive: [1] | [2] | [3] | [4] | [5] | [7] | [8] | [9]

CCCCCOC(=O)CCC
inactive: [1] | [2] | [20] | [3] | [4] | [5] | [6] | [7] | [8]

Nc1cc(Cl)c(O)c(Cl)c1
inactive: [1] | [2] | [4] | [5] | [6] | [7] | [9]
active: [3] 30 µM

Nc1cc([N+](=O)[O-])ccc1O
not listed: [6] | [9] | [10] | [19] | [20]
inactive: all other assays above

C=CC(C)(CCC=C(C)C)OC=O (stereo not given)
inactive: [1] | [2] | [3] | [4] | [5] | [6] | [9]

O=C(Cl)c1cccc(C(=O)Cl)c1
inactive: [1]

CC1(C)CCC(C)(C)c2cc(C(=O)Nc3ccc(C(=O)O)cc3)ccc21
active: [3] 100 µM
inactive: [1] | [2] | [20] | [7] | [8]
